Screening results: PubChem, National Center for Advancing Translational Sciences (NCATS)
ERK EGF block: EGF-driven ERK pathway inhibition; AID 1454; 130,000 compounds, 0.41% hits; HEK293-V1b, EGF-stimulated phospho-ERK AlphaScreen; Potency, µM (top dose mostly 11.5 µM), for inactives: at the highest dose activity change, negative = inhibition, actives largely listed as inhibitors;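 also: plate controls were stimulated vehicle wells for no effect and unstimulated vehicle basal for full effect; nearly all actives have a fitted effect of over 55% in size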
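Cell line HEK293 (stable V1b), low serum overnight. Pretreatment: compound 30 min, 37C. EGF 25 nM, 5 min. Detection: SureFire AlphaScreen, 5 h RT. AC50 via standard Hill equation.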
IMPase Li inh: IMPase inhibition in cells with lithium potentiation; AID 1457; CHO-M1 cells, IP1 TR-FRET (IP-One), carbachol + lithium; Potency, µM (doses to about 59.4 µM), without a hit: top-dose activity, negative = IMPase inhibition, hits mostly inhibitors; 210,000 compounds, 0.35% hits;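 also: IP1 builds up when IMPase is blocked and the TR-FRET signal falls; plate controls were basal vehicle for no effect and high inhibitor control for full effect; nearly all actives have a fitted effect of over 50% in size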
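Readout is a homogeneous TR-FRET IP1 immunoassay (Ex 320, Em 665 and 620), where raised cytosolic IP1 lowers signal. Cells were CHO-M1 treated 30 min at 37C with test compounds plus a little lithium; AC50 values came from Hill-equation fitting.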
HTT ATP protect: Huntington cell model cytoprotection by ATP luminescence; AID 1471; 230,000 compounds, 0.14% hits; PC12 HTT-Q103 induced, cytoprotection, ATP luminescence, 40 h; Potency, µM (highest dose often 56.4 µM), for inactives: cytoprotection (ATP increase), most hits filed as activators; also: % of control where 0% means no effect; nearly all actives have a fitted effect of over 45% in size
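Cells were plated at 1500 per well in phenol red-free DMEM with 5% equine and 5% calf serum. Tebufenozide (100 nM final) and compounds were added, then ATPlite reagent, and luminescence was read.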
HttQ103 aggreg: inhibitors of mutant huntingtin aggregate formation in PC12 cells. Potency, µM (top dose mostly 46.1 µM), without a hit: top-dose activity change, negative = inhibition, actives largely listed as inhibitors. 220,000 compounds, 1.1% hits. PC12 HttQ103-GFP aggregates, Acumen cytometry, 40 h; also: % is scaled to controls: 0 for no effect and ±100 for the full control effect; nearly all actives have a fitted effect of over 60% in size
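Multiplexed with ATP-based cell death, this channel scores GFP aggregates in PC12 cells expressing inducible HTTex1-Q103-GFP. Induction used 100 nM tebufenozide; compounds were tested in concentration series.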
NPSR antagonist: blocks cAMP signaling of the human neuropeptide S receptor; Q6W5P4; CHO-NPSR cells, cAMP TR-FRET, antagonist mode; Potency, µM (highest dose often 38.3 µM), for the others: at the top dose activity change, negative = inhibition, usual class: inhibitors; 220,000 compounds, 1% hits; AID 1461; also: % is scaled to controls: 0 for no effect and ±100 for the full control effect; nearly all actives have a fitted effect of over 50% in size
Target sequence (Q6W5P4 whole entry, looked up): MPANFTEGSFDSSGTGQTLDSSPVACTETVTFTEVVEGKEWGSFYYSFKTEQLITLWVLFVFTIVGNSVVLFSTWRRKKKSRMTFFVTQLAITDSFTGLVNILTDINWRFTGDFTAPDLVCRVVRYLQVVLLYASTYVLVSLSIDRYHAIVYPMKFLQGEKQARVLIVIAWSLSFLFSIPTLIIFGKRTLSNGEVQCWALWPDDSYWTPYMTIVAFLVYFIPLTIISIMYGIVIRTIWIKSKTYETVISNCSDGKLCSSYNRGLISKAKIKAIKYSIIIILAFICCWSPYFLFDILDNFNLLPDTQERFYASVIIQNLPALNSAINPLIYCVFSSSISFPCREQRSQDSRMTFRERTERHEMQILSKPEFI
An asterisk follows results filed as active; ? = inconclusive; . = not tested or not shown; ! = a repeat was not active; [ ] = dose if it differs, or a comment. In the library only some 1.9% were active in any assay of this set; here they are far more common. Calls follow the shape of the dose curve; as a rule, active = well fitted curve in the direction sought with a large enough effect; inconclusive = small, poorly fitted or top-dose-only effect, or another doubt; inactive = no such curve, though single readings can be large; an effect the other way counts as inactive or inconclusive. Potency is read from the fitted curve at half-maximal effect.

SMILES | ERK EGF block | IMPase Li inh | HTT ATP protect | HttQ103 aggreg | NPSR antagonist
NC(=O)c1cc([N+](=O)[O-])cc([N+](=O)[O-])c1 | 2.0% | 6.0% | -0.1% | 2.4% | .
C=CCN1CC[C@@]23CCCC[C@@H]2[C@@H]1Cc1ccc(O)cc13 | . | . | 11.1%[1.9 µM] | . | .
CCCCCCC[n+]1ccc(-c2cc[n+](CCCCCCC)cc2)cc1 | -6.4% | 9.4% | 0.891µM*! | ? | 10.7%
C/C=C1\C[C@H](C)[C@](O)(CO)C(=O)OCC2=CCN3CC[C@@H](OC1=O)[C@@H]23 | . | . | -1.7% | . | .
CC(C)C[C@H]1C(=O)N2CCC[C@@H]2[C@]2(O)O[C@](NC(=O)[C@@H]3C=C4c5cccc6[nH]c(Br)c(c56)C[C@H]4N(C)C3)(C(C)C)C(=O)N12 | -10.3% | 16.5% | 3.3% | . | .
O=C(O)c1ccccc1-c1c2cc(Br)c(=O)cc-2oc2[c]([Hg])c(O)c(Br)cc12 | ? | 149.0% | -322.8% | 5.01µM* | .
CC[C@@]1(O)C(=O)OCc2c1cc1n(c2=O)Cc2cc3c(O)cccc3nc2-1 | . | 8.91µM* | -152.6% | . | .
CC[C@@]1(O)C(=O)OCc2c1cc1n(c2=O)Cc2cc3ccccc3nc2-1 | 7.3% | -20.7% | -235.7% | ? | -21.3%[46.1 µM]
CC(C)C[C@H]1C(=O)N2CCC[C@H]2[C@]2(O)O[C@](NC(=O)[C@@H]3C=C4c5cccc6[nH]c(Br)c(c56)CC4N(C)C3)(C(C)C)C(=O)N12 (stereo not given in full) | -17.7%[57.5 µM] | 30.3% | . | 3.3% | 1.58µM*
CC(C)[C@H]1C(=O)N2CCC[C@H]2[C@]2(O)O[C@](NC(=O)[C@@H]3C=C4c5cccc6[nH]cc(c56)C[C@H]4N(C)C3)(C(C)C)C(=O)N12 | ? | 20.4% | . | 12.4% | 1µM*
CN(C)c1ccc(/C=C/c2cc[n+](C)c3ccccc23)cc1 | 13.5% | 132.0% | -67.1%[10 µM] | ? | 6.31µM*
CC(=O)[O-].CC(=O)[O-].O.O.[Cd+2] | . | 10.5% | -69.3% | . | .
CC1=NN(c2ccccc2)C(=O)[C@@H]1N=Nc1ccc([As](=O)(O)O)c(O)c1 | . | 1.0% | -4.4%[10 µM] | . | .
CCCCCCCCCCCCCCCC[n+]1ccccc1 | ? | 29.8% | -65.1% | 15.8µM* | .
COC[C@@H]1OC(=O)c2coc3c2[C@]1(C)C1=C(C3=O)[C@H]2CCC(=O)[C@]2(C)C[C@@H]1OC(C)=O | . | . | -21.4%[1.9 µM] | . | .
CC(C)n1c(O)c(C2c3cc(Cl)ccc3Oc3[nH]c(=O)n(C(C)C)c(=O)c32)c(=O)[nH]c1=O (stereo not given) | 3.16µM* | . | -24.1%[10 µM] | ? | ?
Nc1cc(Cl)c2nonc2c1[N+](=O)[O-] | 3.3% | 21.1% | -14.7%[10 µM] | 4.47µM* | -36.9%
Cc1cc(C)n(-c2ccc(NN=C(C#N)C#N)cc2)n1 | 7.5%[57.5 µM] | . | -22.1%[10 µM] | -39.7%[9.22 µM] | ?
O=C1NC(=O)N(Cc2ccccc2)C(=O)/C1=C/C=C/c1ccco1 | ? | . | -8.6%[10 µM] | -8.7%[9.22 µM] | ?
NC1=NC([S][Hg][c]2ccc(N)cc2)c2ncn([C@@H]3O[C@H](CO)[C@@H](O)[C@@H]3O)c2N1 (stereo not given in full) | . | 17.1% | . | . | .
O=C(O)[C@@H]1[C@H](C(=O)O)[C@]2(Cl)C(Cl)=C(Cl)[C@@]1(Cl)C2(Cl)Cl | . | -7.2% | -0.1%[10 µM] | . | .
N[C@H](Cc1ccc(N(CCCl)CCCl)cc1)C(=O)O | . | . | -32.5%[1.9 µM] | . | .
CCNC(=O)[C@@H]1O[C@@H](n2cnc3c(N)ncnc32)[C@@H](O)[C@H]1O | . | . | 6.5%[1.9 µM] | . | .
C=C1C(=O)O[C@@H]2C[C@@H](C)[C@@H]3C=CC(=O)[C@@]3(C)[C@@H](O)[C@H]12 | ? | 2.3% | ? | 2.24µM* | -45.6%
CC(C)c1ccc(N2C(=O)NC(=O)/C(=C\C=C\c3ccco3)C2=O)cc1 | -1.6% | -5.3% | -76.6% | ? | 3.98µM*
SMILES | ERK EGF block | IMPase Li inh | HTT ATP protect | HttQ103 aggreg | NPSR antagonist
CC(C)(C)c1cc([N+](=O)[O-])cc(C(C)(C)C)c1O | -3.8% | 24.3% | -33.4% | 7.94µM* | -46.0%
COc1cc2c(cc1OC)[C@@]13CCN4C=C5CCO[C@H]6CC(=O)N2[C@@H]1[C@@H]6[C@H]5C[C@H]43 | . | . | -3.0%[10 µM] | . | .
O=[N+]([O-])c1c(Cl)c(Cl)c(Cl)c(Cl)c1Cl | . | 17.6% | -22.2% | . | .
O=C(O)C[SH+]CC(=O)O.O=C(O)C[SH+]CC(=O)O.[Cu] | . | 15.1% | . | . | .
C[CH2][Hg][S]c1ccccc1C(=O)O | 31.6µM* | 14.2% | -323.0% | 2.51µM* | .
N#CC(C#N)=NNc1ccc([N+](=O)[O-])cc1 | 3.8%[57.5 µM] | . | 12.0%[10 µM] | 15.4%[9.22 µM] | 3.98µM*
S=C1CN=C(c2ccccc2)c2cc(Cl)ccc2N1 | 4.8% | -2.6% | 3.5%[1.9 µM] | ? | 12.6µM*
CC(C)C1C(=O)N2CCCC2[C@]2(O)O[C@@](NC(=O)[C@@H]3C=C4c5cccc6[nH]cc(c56)C[C@H]4N(C)C3)(C(C)C)C(=O)N12 (stereo not given in full) | -3.0% | 10.0% | 3.8%[1.9 µM] | . | .
CC(C)[C@@]1(NC(=O)[C@@H]2C[C@@H]3c4cccc5[nH]cc(c45)C[C@H]3N(C)C2)O[C@@]2(O)[C@@H]3CCCN3C(=O)[C@H](Cc3ccccc3)N2C1=O | -8.1%[57.5 µM] | 4.0% | -23.3%[1.9 µM] | ? | 2µM*
O=S(=O)(O)/C(=C\c1ccccc1)c1ccccc1 (tested in a mixture with another compound) | . | 0.6% | -10.4%[10 µM] | . | .
CN(C)CS/C(N)=N/[C@H](O)C(Cl)(Cl)Cl | . | -4.3% | -7.4%[10 µM] | . | .
N#CC(C#N)=NNc1ccc(-n2ccc(C(F)(F)F)n2)cc1 | 3.6%[57.5 µM] | . | -53.1%[10 µM] | ? | 2.51µM*
CC1=C2[C@@H]3OC(=O)[C@H](C)[C@H]3CC[C@@]2(C)C=CC1=O | . | . | -0.6% | . | .
NC(=S)c1cn(C2OC(CO)C(O)C2O)c2ncnc(N)c12 (stereo not given) | -12.0%[57.5 µM] | . | -89.4%[10 µM] | 2.82µM* | -8.2%
CCOc1cc(-c2c(C#N)c(=O)[nH]c3c2c(C)nn3-c2ccc(F)cc2)ccc1O | . | -10.7%[38.3 µM] | 1.3% | 12.6µM* | ?
C[C@@H]1OC=C2[C@@H](O)[C@H]3O[C@H]3C(=O)[C@@]23[C@H]1[C@H]1C2=C([C@@H](O)[C@H]4O[C@@H]4C2=O)[C@@H]3O[C@@H]1C | . | . | 5.62µM* | . | .
CC(C)(C)NCC1(CO)SC(N)=NC1=O (stereo not given) | . | -12.2%[38.3 µM] | -83.2% | 22.4µM* | 4.0%[46.1 µM]
O=[N+]([O-])c1ccc(N2CCCC2)c2ccncc12 | 3.4% | 18.3% | -36.9% | 22.4µM* | -39.6%
CC[C@H](CO)NC(=O)[C@@H]1C=C2c3cccc4[nH]cc(c34)C[C@@H]2N(C)C1 | . | . | -0.5%[1.9 µM] | . | .
